Active and inactive are the calls of the source.
Key:
[1] = compounds binding Alexa647 anti-His antibody – biochemical, small-molecule microarray, 635 nm fluorescence, artefact control for SMM control protein annotation, primary screen (AID 1128); details: higher = more signal;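 note: score merges feature fluorescence with signal-to-noise for each printed compound spot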
[2] = test system: Human papillomavirus type 1a E7 protein (residues 1-88); test: HPV1a E7 small-molecule binders, primary screen, biochemical, small-molecule microarray, residues 1-88, 635 nm (AID 1129); details: small-molecule microarray binding, fluorescence 635 nm; higher = more signal
[3] = biological target: Focal adhesion kinase 1 (Homo sapiens) (UniProt Q05397); test: PTK2 protein binding on printed compound slides – biochemical, small-molecule microarray, 635/667 nm fluorescence, BSA, DTT, primary screen (AID 1130); details: 635 nm fluorescence, higher = more signal;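 note: composite of spot emission at 667 nm and signal to noise over triplicate slides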
[4] = test system: Fibrinogen (Alexa647-labelled); test: Alexa647-fibrinogen binding to printed small molecules – biochemical, small-molecule microarray, 635/667 nm fluorescence, artefact control for SMM control-protein annotation, profiling panel (AID 1131); details: fibrinogen-A647 binding fluorescence, higher = more signal;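 note: z-score merges 667 nm fluorescence with per-spot signal-to-noise over triplicate slides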
[5] = biological target: Follistatin (Homo sapiens) (UniProt P19883); test: FST protein binding to printed compounds – biochemical, small-molecule microarray, 635/667 nm fluorescence, primary screen (AID 1132); details: 635 nm fluorescence, higher = more signal
[6] = biological target: Fibroblast growth factor 2 (Homo sapiens) (UniProt P09038); test: basic fibroblast growth factor binding to printed compounds – biochemical, small-molecule microarray, 635/667 nm fluorescence, primary screen (AID 1133); details: FGF2, fluorescence 635/667, higher = more signal
[7] = JC-1 mitochondrial potential readout, lung cancer cells – cell-based, A549, JC-1 fluorescence, basal, 24 h, 100 nL, profiling panel (AID 1138); details: higher = more signal;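 note: A549 lung adenocarcinoma cells under basal conditions with no added stimulus; test concentration not given here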
Lefty1 = Lefty1 protein binding to printed compounds – biochemical, small-molecule microarray, 635/667 nm fluorescence, primary screen (AID 1139); details: fluorescence 635/667, higher = more signal
[8] = test system: wheat germ agglutinin (Triticum aestivum), Alexa647-labelled; test: Alexa647-WGA lectin binding to printed small molecules – biochemical, small-molecule microarray, 635/667 nm fluorescence, artefact control for SMM control-protein annotation, profiling panel (AID 1140); details: WGA-A647 binding, 635 nm fluorescence, higher = more signal;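 note: score merges 667 nm feature emission with signal to noise over triplicate slides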
[9] = biological target: Luciferin 4-monooxygenase (Photinus pyralis) (UniProt P08659); test: inhibition of purified Photinus pyralis luciferase – biochemical, luminescence, purified enzyme, 2006 set, primary screen (AID 1141); details: purified firefly luciferase, SteadyGlo luminescence, 30 min; higher = more signal, called active from +8 up or from −8 down;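 note: cell-free assay with purified firefly luciferase at 100 ng per well in PBS; test concentration not given here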
Sequence of Luciferin 4-monooxygenase (Photinus pyralis) (P08659 whole entry, looked up): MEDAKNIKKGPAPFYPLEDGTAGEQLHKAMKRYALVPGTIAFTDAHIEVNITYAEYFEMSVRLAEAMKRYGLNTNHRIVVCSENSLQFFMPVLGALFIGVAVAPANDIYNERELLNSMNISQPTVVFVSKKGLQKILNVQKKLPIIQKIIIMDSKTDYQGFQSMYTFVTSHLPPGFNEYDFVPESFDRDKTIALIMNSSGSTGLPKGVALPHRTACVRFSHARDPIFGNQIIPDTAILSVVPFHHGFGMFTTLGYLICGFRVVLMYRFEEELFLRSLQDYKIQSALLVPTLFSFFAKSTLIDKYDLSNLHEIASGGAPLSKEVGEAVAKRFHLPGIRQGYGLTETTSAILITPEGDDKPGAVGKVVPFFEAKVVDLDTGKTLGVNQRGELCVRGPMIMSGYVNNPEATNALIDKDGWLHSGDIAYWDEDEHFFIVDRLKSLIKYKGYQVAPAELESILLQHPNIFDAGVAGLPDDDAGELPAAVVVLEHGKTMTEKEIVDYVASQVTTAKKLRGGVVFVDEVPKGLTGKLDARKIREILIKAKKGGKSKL

Sequence of Fibroblast growth factor 2 (Homo sapiens) (P09038 whole entry, looked up): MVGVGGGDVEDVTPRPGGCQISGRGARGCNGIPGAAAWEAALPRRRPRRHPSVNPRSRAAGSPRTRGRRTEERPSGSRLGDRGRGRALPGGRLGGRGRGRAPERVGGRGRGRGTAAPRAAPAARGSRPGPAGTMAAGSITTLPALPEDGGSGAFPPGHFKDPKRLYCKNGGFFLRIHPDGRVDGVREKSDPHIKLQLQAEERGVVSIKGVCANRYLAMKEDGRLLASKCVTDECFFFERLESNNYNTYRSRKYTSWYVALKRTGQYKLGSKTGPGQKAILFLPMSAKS
Sequence of Follistatin (Homo sapiens) (P19883 whole entry, looked up): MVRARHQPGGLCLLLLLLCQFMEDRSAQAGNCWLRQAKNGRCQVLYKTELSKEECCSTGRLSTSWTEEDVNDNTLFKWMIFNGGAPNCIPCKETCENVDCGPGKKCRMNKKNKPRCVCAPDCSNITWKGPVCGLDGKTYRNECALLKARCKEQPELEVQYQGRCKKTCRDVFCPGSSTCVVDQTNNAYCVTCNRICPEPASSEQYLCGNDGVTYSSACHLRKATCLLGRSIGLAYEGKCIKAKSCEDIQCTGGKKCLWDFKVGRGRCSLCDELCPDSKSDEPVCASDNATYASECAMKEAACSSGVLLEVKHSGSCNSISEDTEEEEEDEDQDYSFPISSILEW
Sequence of Focal adhesion kinase 1 (Homo sapiens) (Q05397 whole entry, looked up): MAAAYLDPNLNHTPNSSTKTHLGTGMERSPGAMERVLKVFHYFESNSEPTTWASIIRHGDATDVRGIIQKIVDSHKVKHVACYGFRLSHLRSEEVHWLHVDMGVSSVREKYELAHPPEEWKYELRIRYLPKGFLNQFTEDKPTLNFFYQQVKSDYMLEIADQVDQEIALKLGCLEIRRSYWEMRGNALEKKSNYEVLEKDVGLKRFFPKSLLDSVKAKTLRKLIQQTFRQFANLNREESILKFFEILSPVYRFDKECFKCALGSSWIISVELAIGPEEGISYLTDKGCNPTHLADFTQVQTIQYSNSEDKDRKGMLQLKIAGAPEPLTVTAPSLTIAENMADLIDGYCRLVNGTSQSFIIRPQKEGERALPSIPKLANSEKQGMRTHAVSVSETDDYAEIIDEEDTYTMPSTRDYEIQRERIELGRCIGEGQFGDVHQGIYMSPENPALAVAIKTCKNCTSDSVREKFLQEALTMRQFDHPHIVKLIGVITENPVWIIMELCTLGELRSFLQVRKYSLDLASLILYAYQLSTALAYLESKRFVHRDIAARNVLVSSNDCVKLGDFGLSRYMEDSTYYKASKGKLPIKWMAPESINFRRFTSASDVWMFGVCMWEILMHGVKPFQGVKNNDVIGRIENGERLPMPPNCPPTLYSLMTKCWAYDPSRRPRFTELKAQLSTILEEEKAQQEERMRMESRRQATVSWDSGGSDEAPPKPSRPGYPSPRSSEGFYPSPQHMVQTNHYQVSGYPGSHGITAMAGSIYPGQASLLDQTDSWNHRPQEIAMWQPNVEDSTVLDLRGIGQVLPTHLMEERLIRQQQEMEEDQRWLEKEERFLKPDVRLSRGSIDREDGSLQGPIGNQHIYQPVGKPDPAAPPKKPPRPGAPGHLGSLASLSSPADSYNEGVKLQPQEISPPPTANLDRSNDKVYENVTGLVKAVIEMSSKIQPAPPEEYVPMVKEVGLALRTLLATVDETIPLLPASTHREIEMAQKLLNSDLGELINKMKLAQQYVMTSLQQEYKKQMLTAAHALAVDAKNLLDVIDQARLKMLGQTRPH

Row | Compound | composite z-score [1] | composite z-score [2] | composite z-score [3] | composite z-score [4] | composite z-score [5] | composite z-score [6] | z-score [7] | composite z-score (Lefty1) | composite z-score [8] | z-score [9]
1 | CO[C@H]1O[C@H](CO)[C@@H](OC(=O)Nc2ccc(Br)cc2)[C@@H]2OC(=O)[C@@H](Cc3ccccc3)C/C=C/C[C@H](Cc3ccccc3)C(=O)O[C@@H]12 | 2.43 | 1.16 | 0.619 | 0.442 | 0.313 | 0.397 | 2.5 | -0.0196 | 0.424 | -1.38 (inactive)
2 | [N-]=[N+]=NCc1ccccc1[C@@H]1OC(c2ccc(OCCCO)cc2)=N[C@]1(CCS(=O)(=O)c1ccccc1)C(=O)O | 0.843 | 0.843 | 0.809 | 0.839 | 0.0575 | -0.517 | -0.586 | 0.381 | 1.17 | -5.21 (inactive)
3 | CC1CC/C=C\[C@H]2OC34C=CCN(c5ccc6ccccc6c5)C(=O)[C@H]3N(CCCO)C(=O)[C@@H]4C2C(=O)O1 (stereo not given in full) | 1.08 | -0.453 | -0.633 | -0.794 | -0.82 | -1.86 | -0.148 | -1.12 | -0.985 | -0.212 (inactive)
4 | CCCCCCc1nc(Cc2cc(OC)c(OC)c(OC)c2)cc2c1[Si](C(C)C)(C(C)C)OC2 | -0.215 | -0.517 | -0.191 | -0.0217 | 0.422 | 0.521 | 0.185 | 0.566 | -0.0555 | 0.809 (inactive)
5 | NC(=O)[C@H]1[C@@H]2C(=O)O[C@@H](c3ccccc3)[C@@H](c3ccccc3)N2[C@@H](c2ccc(OCCO)cc2)[C@]12C(=O)Nc1ccc(C#CCCO)cc12 | 0.92 | 1.18 | 0.798 | 0.746 | 1.13 | 0.35 | -0.262 | 0.551 | 0.9 | -1.05 (inactive)
6 | CCCC=C(CCC)[C@@H](NC(=O)c1cccs1)c1ccc(C(=O)OC)cc1 | 0.196 | 0.741 | 0.205 | 0.686 | 0.816 | 1.13 | 0.733 | -0.223 | -0.119 | 2.23 (inactive)
7 | COc1ccc(C#Cc2ccc3c(c2)[C@]2(C(=O)N3)[C@H](C(=O)O)[C@H]3C(=O)O[C@H](c4ccccc4)[C@H](c4ccccc4)N3[C@@H]2c2ccc(O)cc2)cc1 | -0.272 | 0.691 | 0.0564 | -0.142 | -0.474 | -0.521 | -2.42 | -0.422 | 0.208 | -1.01 (inactive)
8 | O=C1O[C@H](c2ccccc2)[C@H](c2ccccc2)N2[C@H]1[C@@H](C(=O)O)[C@]1(C(=O)Nc3ccc(C#CCCO)cc31)[C@H]2c1ccccc1OCCO | 0.84 | 0.0764 | 0.0281 | 0.289 | 0.622 | -0.0212 | -0.689 | 0.404 | 0.842 | -0.747 (inactive)
9 | [N-]=[N+]=Nc1ccccc1C[C@@]1(C(=O)N2CCOCC2)N=C(c2ccc(OCCCO)cc2)O[C@@H]1c1ccccc1 | 1.19 | 1.19 | 0.625 | 0.986 | 1.32 | 1.35 | 1.08 | 0.3 | 0.313 | -2.43 (inactive)
10 | CCC1=C2CN(Cc3ccccc3)[C@@H](C(=O)Cc3ccccc3)C2C=CCC1 (stereo not given in full) | 0.797 | -0.0353 | -0.383 | 0.666 | 0.578 | 0.0052 | -1.22 | 0.352 | 0.557 | 0.313 (inactive)
11 | COc1ccc([Si](C)(C)[C@@H]2[C@@H](CCO)O[C@]3(C(=O)N(Cc4ccccc4)c4ccc(N5C(=O)c6cccc7cccc5c67)cc43)[C@H]2C)cc1 | -0.435 | -0.0814 | 0.15 | -0.304 | -0.384 | -0.176 | -0.0894 | -0.52 | 0.342 | -1.04 (inactive)
12 | N[C@@H](Cc1ccccc1)C(=O)NCc1cn(Cc2ccccc2)nn1 | 0.615 | -0.096 | -0.519 | 0.395 | 1.15 | 0.416 | 0.154 | 0.2 | 0.309 | -0.352 (inactive)
13 | C=CC[C@H](OC(=O)Nc1ccc(SC)cc1)c1ccc(O)c2ccccc12 | 0.942 | 1.23 | 0.492 | 0.938 | 1.36 | 1.23 | -1.72 | 1.08 | 0.937 | -4.58 (inactive)
14 | COc1cc(NN2C(C(O)c3ccco3)C=CC3C(=O)N(C)C(=O)C32)cc(OC)c1OC (stereo not given) | 1.04 | 0.388 | -0.422 | 0.127 | -0.0496 | 0.127 | 0.629 | 0.0051 | 0.793 | -0.249 (inactive)
15 | COc1ccc([Si](C)(C)[C@H]2[C@H](CC(=O)N(CCO)Cc3ccccc3)O[C@@]3(C(=O)N(C)c4c(Br)cc(C)cc43)[C@@H]2C)cc1 | 1.19 | 1.03 | -0.0842 | -0.009 | 1.51 | 1.84 | -0.774 | 1.57 | 0.61 | -0.342 (inactive)

Source: PubChem BioAssay
